# According to PubChem BioAssay AID1159580 (chemical genetic matrix, 2015):
# The whole screen tested about 5,500 compounds, of which about 2,000 (36%) were called active. Inconclusive results (about 18%) are left out. The list shows a part of the results. Values without a mark were called inactive. Cut-off read from the data, not from the text of the source: active = normalized growth mostly below about 0.91 (no sharp cut-off); inconclusive = no clear call, values can overlap the other calls; inactive = mostly above about 0.92.
# Test: chemical genetic growth profiling, strain panel (AID 1159580);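 note: tested at 20 µM; growth read once vehicle control cultures reached saturation at 30 °C; 1 = growth at the plate median or of vehicle wells; lower values mean less growth of the strain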
# Conditions: growth OD
smiles,measurement,setting,value
O=C(O)CCCCC1CCSS1 (configuration not stated),normalized growth,"S. cerevisiae deletion strains, locus YJR075W, strain HOC1, stronger effect = lower value",1
same,normalized growth,"S. cerevisiae deletion strains, locus YKL009W, strain mrt4, stronger effect = lower value",0.978
same,normalized growth,"S. cerevisiae deletion strains, locus YKL068W, stronger effect = lower value",1.01
same,normalized growth,"S. cerevisiae deletion strains, locus YKL085W, strain MDH1 (second series), stronger effect = lower value",0.996
same,normalized growth,"S. cerevisiae deletion strains, locus YKL085W, strain MDH1, stronger effect = lower value",0.996
same,normalized growth,"S. cerevisiae deletion strains, locus YKL160W, strain elf1, stronger effect = lower value",0.988
same,normalized growth,"S. cerevisiae deletion strains, locus YKL190W, strain CNB1, stronger effect = lower value",0.989
same,normalized growth,"S. cerevisiae deletion strains, locus YKR001C, strain vps1, stronger effect = lower value",0.954
same,normalized growth,"S. cerevisiae deletion strains, locus YKR026C, strain gcn3, stronger effect = lower value",0.965
same,normalized growth,"S. cerevisiae deletion strains, locus YKR091W, strain srl3, stronger effect = lower value",0.982
same,normalized growth,"S. cerevisiae deletion strains, locus YLL001W, strain dnm1, stronger effect = lower value",0.95
same,normalized growth,"S. cerevisiae deletion strains, locus YLL026W, stronger effect = lower value",0.946
same,normalized growth,"S. cerevisiae deletion strains, locus YLL041C, strain sdh2, stronger effect = lower value",0.976
same,normalized growth,"S. cerevisiae deletion strains, locus YLR027C, strain aat2, stronger effect = lower value",0.973
same,normalized growth,"S. cerevisiae deletion strains, locus YLR039C, strain RIC1, stronger effect = lower value",0.943
same,normalized growth,"S. cerevisiae deletion strains, locus YLR058C, strain SHM2, stronger effect = lower value",0.968
same,normalized growth,"S. cerevisiae deletion strains, locus YLR102C, strain apc9, stronger effect = lower value",0.984
same,normalized growth,"S. cerevisiae deletion strains, locus YLR113W, strain HOG1, stronger effect = lower value",0.961
same,normalized growth,"S. cerevisiae deletion strains, locus YLR221C, strain rsa3, stronger effect = lower value",0.963
same,normalized growth,"S. cerevisiae deletion strains, locus YLR258W, strain gsy2, stronger effect = lower value",0.933
same,normalized growth,"S. cerevisiae deletion strains, locus YLR262C, strain YPT6 (second series), stronger effect = lower value",0.839 (active)
same,normalized growth,"S. cerevisiae deletion strains, locus YLR262C, strain YPT6, stronger effect = lower value",0.969
same,normalized growth,"S. cerevisiae deletion strains, locus YLR268W, strain sec22, stronger effect = lower value",1.06
same,normalized growth,"S. cerevisiae deletion strains, locus YLR320W, strain mms22, stronger effect = lower value",0.98
same,normalized growth,"S. cerevisiae deletion strains, locus YLR330W, strain CHS5, stronger effect = lower value",0.966
same,normalized growth,"S. cerevisiae deletion strains, locus YLR342W, strain FKS1 (second series), stronger effect = lower value",0.945
same,normalized growth,"S. cerevisiae deletion strains, locus YLR342W, strain FKS1, stronger effect = lower value",0.979
same,normalized growth,"S. cerevisiae deletion strains, locus YLR357W, strain rsc2, stronger effect = lower value",0.901
same,normalized growth,"S. cerevisiae deletion strains, locus YLR370C, strain arc18, stronger effect = lower value",0.986
same,normalized growth,"S. cerevisiae deletion strains, locus YLR371W, strain rom2, stronger effect = lower value",0.973
same,normalized growth,"S. cerevisiae deletion strains, locus YLR384C, strain iki3, stronger effect = lower value",0.977
same,normalized growth,"S. cerevisiae deletion strains, locus YLR418C, strain cdc73, stronger effect = lower value",0.979
same,normalized growth,"S. cerevisiae deletion strains, locus YML016C, strain PPZ1, stronger effect = lower value",0.982
same,normalized growth,"S. cerevisiae deletion strains, locus YML032C, strain rad52, stronger effect = lower value",0.993
same,normalized growth,"S. cerevisiae deletion strains, locus YML120C, strain ndi1, stronger effect = lower value",0.937
same,normalized growth,"S. cerevisiae deletion strains, locus YML124C, strain tub3, stronger effect = lower value",0.98
same,normalized growth,"S. cerevisiae deletion strains, locus YMR058W, strain fet3, stronger effect = lower value",0.968
same,normalized growth,"S. cerevisiae deletion strains, locus YMR078C, strain ctf18, stronger effect = lower value",0.979
same,normalized growth,"S. cerevisiae deletion strains, locus YMR125W, strain sto1, stronger effect = lower value",0.981
same,normalized growth,"S. cerevisiae deletion strains, locus YMR129W, stronger effect = lower value",0.937
same,normalized growth,"S. cerevisiae deletion strains, locus YMR205C, strain PFK2, stronger effect = lower value",0.921
same,normalized growth,"S. cerevisiae deletion strains, locus YMR223W, strain ubp8, stronger effect = lower value",0.948
same,normalized growth,"S. cerevisiae deletion strains, locus YMR231W, strain pep5, stronger effect = lower value",0.955
same,normalized growth,"S. cerevisiae deletion strains, locus YMR263W, strain SAP30, stronger effect = lower value",0.981
same,normalized growth,"S. cerevisiae deletion strains, locus YMR307W, strain GAS1, stronger effect = lower value",1.02
same,normalized growth,"S. cerevisiae deletion strains, locus YNL067W, strain RPL9B, stronger effect = lower value",1.01
same,normalized growth,"S. cerevisiae deletion strains, locus YNL071W, strain lat1, stronger effect = lower value",0.973
same,normalized growth,"S. cerevisiae deletion strains, locus YNL128W, strain TEP1, stronger effect = lower value",0.962
same,normalized growth,"S. cerevisiae deletion strains, locus YNL153C, strain GIM3, stronger effect = lower value",1
same,normalized growth,"S. cerevisiae deletion strains, locus YNL183C, strain NPR1, stronger effect = lower value",0.842
same,normalized growth,"S. cerevisiae deletion strains, locus YNL209W, strain ssb2, stronger effect = lower value",0.986
same,normalized growth,"S. cerevisiae deletion strains, locus YNL233W, strain BNI4, stronger effect = lower value",1.01
same,normalized growth,"S. cerevisiae deletion strains, locus YNL248C, strain rpa49, stronger effect = lower value",0.979
same,normalized growth,"S. cerevisiae deletion strains, locus YNL250W, strain rad50, stronger effect = lower value",0.979
same,normalized growth,"S. cerevisiae deletion strains, locus YNL271C, strain bni1, stronger effect = lower value",0.976
same,normalized growth,"S. cerevisiae deletion strains, locus YNL298W, strain CLA4, stronger effect = lower value",0.928
same,normalized growth,"S. cerevisiae deletion strains, locus YNL307C, strain MCK1, stronger effect = lower value",0.983
same,normalized growth,"S. cerevisiae deletion strains, locus YNL322C, strain KRE1 (second series), stronger effect = lower value",0.97
same,normalized growth,"S. cerevisiae deletion strains, locus YNL322C, strain KRE1, stronger effect = lower value",0.985
same,normalized growth,"S. cerevisiae deletion strains, locus YNR049C, strain mso1, stronger effect = lower value",0.97
same,normalized growth,"S. cerevisiae deletion strains, locus YNR052C, strain pop2, stronger effect = lower value",0.999
same,normalized growth,"S. cerevisiae deletion strains, locus YOL006C, strain TOP1, stronger effect = lower value",1.04
same,normalized growth,"S. cerevisiae deletion strains, locus YOL012C, strain htz1",0.885
same,normalized growth,"S. cerevisiae deletion strains, locus YOL147C, strain pex11, stronger effect = lower value",0.975
same,normalized growth,"S. cerevisiae deletion strains, locus YOR001W, strain rrp6, stronger effect = lower value",0.962
same,normalized growth,"S. cerevisiae deletion strains, locus YOR061W, strain CKA2, stronger effect = lower value",0.97
same,normalized growth,"S. cerevisiae deletion strains, locus YOR069W, strain VPS5, stronger effect = lower value",0.986
same,normalized growth,"S. cerevisiae deletion strains, locus YOR070C, strain gyp1, stronger effect = lower value",0.979
same,normalized growth,"S. cerevisiae deletion strains, locus YOR080W, strain dia2, stronger effect = lower value",0.962
same,normalized growth,"S. cerevisiae deletion strains, locus YOR083W, strain WHI5, stronger effect = lower value",0.989
same,normalized growth,"S. cerevisiae deletion strains, locus YOR106W, strain vam3, stronger effect = lower value",0.957
same,normalized growth,"S. cerevisiae deletion strains, locus YOR136W, strain idh2, stronger effect = lower value",0.969
same,normalized growth,"S. cerevisiae deletion strains, locus YOR144C, strain elg1, stronger effect = lower value",0.973
same,normalized growth,"S. cerevisiae deletion strains, locus YOR184W, strain ser1, stronger effect = lower value",0.973
same,normalized growth,"S. cerevisiae deletion strains, locus YOR231W, strain MKK1, stronger effect = lower value",0.892
same,normalized growth,"S. cerevisiae deletion strains, locus YOR265W, strain rbl2, stronger effect = lower value",0.973
same,normalized growth,"S. cerevisiae deletion strains, locus YOR270C, strain vph1, stronger effect = lower value",1.02
same,normalized growth,"S. cerevisiae deletion strains, locus YOR290C, strain snf2, stronger effect = lower value",0.91
same,normalized growth,"S. cerevisiae deletion strains, locus YOR316C, strain cot1, stronger effect = lower value",0.986
same,normalized growth,"S. cerevisiae deletion strains, locus YPL051W, strain arl3, stronger effect = lower value",0.981
same,normalized growth,"S. cerevisiae deletion strains, locus YPL055C, strain LGE1, stronger effect = lower value",1
same,normalized growth,"S. cerevisiae deletion strains, locus YPL078C, strain atp4, stronger effect = lower value",0.99
same,normalized growth,"S. cerevisiae deletion strains, locus YPL106C, strain sse1, stronger effect = lower value",0.965
same,normalized growth,"S. cerevisiae deletion strains, locus YPL240C, strain hsp82, stronger effect = lower value",0.97
same,normalized growth,"S. cerevisiae deletion strains, locus YPL241C, strain CIN2, stronger effect = lower value",0.98
same,normalized growth,"S. cerevisiae deletion strains, locus YPL256C, strain CLN2, stronger effect = lower value",0.94
same,normalized growth,"S. cerevisiae deletion strains, locus YPR119W, strain clb2, stronger effect = lower value",0.977
same,normalized growth,"S. cerevisiae deletion strains, locus YPR141C, strain kar3, stronger effect = lower value",0.985
same,normalized growth,"S. cerevisiae deletion strains, locus YPR163C, strain tif3, stronger effect = lower value",0.989
same,normalized growth,"S. cerevisiae deletion strains, locus YPR167C, strain met16, stronger effect = lower value",0.988
same,normalized growth,"S. cerevisiae deletion strains, strain wtn01, stronger effect = lower value",1
same,normalized growth,"S. cerevisiae strains, strain wild type, stronger effect = lower value",0.978
